VDR inhibitor: blocks the human vitamin D receptor | P11473 | VDR-SRC2-3 peptide fluorescence polarization, 2 h | Potency, µM, for inactives: max response, negative = inhibition, actives largely listed as inhibitors | actives 0.93% (n = 400,000) | AID 504847
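The screen uses fluorescence polarization to detect compounds that interfere with recruitment of the SRC2-3 coactivator peptide to VDR; plates are read after 2 h at room temperature.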
ALOX12 inh: inhibitors of human 12S-lipoxygenase ALOX12; P18054; purified 12hLO, xylenol orange hydroperoxide absorbance; Potency, µM (doses to about 108 µM), without a hit: at the top dose activity change, negative = inhibition, usual class: inhibitors; actives 1.1% (n = 580,000); AID 1671190
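Hydroperoxide product was detected by ferrous iron/xylenol orange as the 573 to 405 nm absorbance ratio. Arachidonic acid at 40 uM (final) was turned over for 30 min at room temperature by 150 nM human 12hLO, pH 7.0 Hepes buffer, after 15 min compound preincubation.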
PLK1 PBD inh: blocks phosphopeptide binding to human PLK1 polo-box domain. P53350. Plk1 PBD binding of FITC phosphopeptide, fluorescence polarization. Potency, µM, for inactives: max response, negative = inhibition, actives largely listed as inhibitors. actives 2.8% (n = 360,000); further: series mostly up to about 57 µM; nearly all actives have a fitted effect of over 65% in size
Target sequence (P53350 whole entry, looked up, the tested form may be a part): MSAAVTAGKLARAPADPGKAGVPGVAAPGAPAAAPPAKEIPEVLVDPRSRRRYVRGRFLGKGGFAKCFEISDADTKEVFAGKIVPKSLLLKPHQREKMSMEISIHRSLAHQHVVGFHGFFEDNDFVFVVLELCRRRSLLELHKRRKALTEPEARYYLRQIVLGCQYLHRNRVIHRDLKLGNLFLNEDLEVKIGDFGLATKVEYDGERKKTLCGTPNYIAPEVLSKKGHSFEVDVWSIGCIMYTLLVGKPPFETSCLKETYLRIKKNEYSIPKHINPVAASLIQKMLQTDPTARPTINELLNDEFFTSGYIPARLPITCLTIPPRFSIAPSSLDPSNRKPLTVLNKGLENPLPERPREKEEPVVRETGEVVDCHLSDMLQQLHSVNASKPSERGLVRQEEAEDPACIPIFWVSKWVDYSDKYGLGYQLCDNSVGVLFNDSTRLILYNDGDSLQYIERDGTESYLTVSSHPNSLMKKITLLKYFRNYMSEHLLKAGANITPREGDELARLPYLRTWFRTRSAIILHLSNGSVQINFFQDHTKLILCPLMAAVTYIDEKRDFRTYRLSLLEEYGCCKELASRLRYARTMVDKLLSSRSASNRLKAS
GCN5L2 inh: blocks human GCN5L2 histone acetyltransferase; Q92830; GCN5L2 HAT assay, ThioGlo1 CoA-SH fluorescence; Potency, µM (doses to about 58.9 µM), for the others: top-dose activity change, negative = inhibition, usual class: inhibitors; actives 0.21% (n = 390,000); AID 504327
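Compounds, pin-transferred from DMSO stocks, meet 20nM GCN5L2 for 15 min before the reaction begins with H3(1-25) peptide (75uM) and acetyl-CoA (70uM). Thiol-reactive ThioGlo1 reports CoA release over 20 min at room temperature.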
The depositor's hits bear a star; ? = inconclusive; · = not tested or not shown; ! = a repeat was not active; [ ] = remark or other dose. A selection: hits, their analogues and other compounds. The true share with any hit is near 3%. The call rests on the fitted dose curve; in most records, active means well fitted curve in the direction sought with a large enough effect; inconclusive means small, poorly fitted or top-dose-only effect, or another doubt; inactive means no such curve, though single readings can be large; an effect the other way counts as inactive or inconclusive. On the % scale 0 is the no-effect control and ±100 the full control effect; potency means the concentration at half of the fitted maximal effect.

SMILES	VDR inhibitor	ALOX12 inh	PLK1 PBD inh	GCN5L2 inh
Fc1cccc(CC2CCOC3(CCNCC3)C2)c1 (centres undefined)	·	21%	·	·
Cc1[nH]c2ccc(C34CC5CC(CC(C5)C3)C4)cc2c1CCN	·	32µM*	·	·
CCOC(=O)[C@]12Cc3cc(Cl)ccc3[C@H]1N(CC(=O)OC)C(=O)c1ccccc12	·	·	4.2µM*	·
COc1ccc(CNC[C@H]2C[C@@H]3CCN2C[C@@H]3c2cc(C3CCCCC3)nn2C)cc1	·	42%[176 µM]	·	·
COc1ccc(CN2CCN(C(=O)Cc3ccccc3)CC2)cc1Br	-10%	0.63µM*	1%	-1%
COc1cc(C=C2C(=O)NC(=O)NC2=O)ccc1O	-19%	?	21µM*	3%
C=C[C@H]1CN2CC[C@H]1C[C@@H]2CNS(=O)(=O)c1ccc(C)cc1	·	-1%[176 µM]	·	·
O=C1NC(=S)NC(=O)C1=Cc1ccc(OCc2ccccc2)cc1	40µM*	?	2.7µM*	·
O=[N+]([O-])c1ccc(NCCNc2ccc([N+](=O)[O-])cc2)cc1	?	-4%	-3%	·
CCCCCN1C(=O)c2cc(OC)ccc2[C@@]2(C(=O)OCC)Cc3cc(Cl)ccc3[C@@H]12	·	?	4.7µM*	·
O=C1NC(=O)C(=Cc2coc3ccccc3c2=O)C(=O)N1	?	?	11µM*	-2%
CN(C)C(=S)SC(=S)N(C)C	28µM*	?	·	?
CC12C=CC(=O)C=C1CCC1C2=CCC2(C)C1CC[C@@H]2C(=O)CN1CCN(c2cc(N3CCCC3)nc(N3CCCC3)n2)CC1 (some centres undefined)	3.2µM*	·	·	8%
C=CCn1c(C)c(C=C2C(=O)NC(=O)NC2=O)c2ccccc21	?	13%	27µM*	-2%
O=C(NC[C@H]1C[C@@H]2CCN1C[C@@H]2CN1CCN(c2ccccc2)CC1)Nc1ccsc1	·	42%	·	·
Brc1c(NC2=NCCN2)ccc2nccnc12	45µM*	?	·	-5%
CN1C2CCC1CC(OC(=O)c1ccc(Cl)cc1)C2 (centres undefined)	-7%	0%	27µM*	-10%
CC(=O)Nc1ccc(CC(=O)N2CCN(Cc3ccccc3)CC2)cc1	2%	13%	-9%	4%
CNC(=S)N(C)CCc1cc2c(c(OC)c1/C=C1/C(=O)NC(=O)N(C)C1=O)OCO2	-18%	?	?	-7%
COc1ccc(OCCOc2cccc(C=C3C(=O)NC(=O)NC3=O)c2)cc1	·	·	·	-1%
O=C1NCCOCCCN[C@H]2CCCC[C@@H]12	·	10%	·	·
COc1ccc(CN2Cc3cnnn3-c3ccccc3C2c2ccccc2)cc1 (centres undefined)	3%	-4%	-5%	·
Cc1c(C)n(O)c2ccc3nonc3c12	-23%	?	19µM*	-1%
CN1CCc2cc3c(cc2[C@@H]1O)OCO3	-5%	·	·	7.9µM*
O=C1NC(=O)N(c2ccc3c(c2)OCO3)C(=O)/C1=C\c1ccc(N2CCCCC2)o1	-12%	?	79%	38%
SMILES	VDR inhibitor	ALOX12 inh	PLK1 PBD inh	GCN5L2 inh
Cn1cccc1/C=C1\C(=O)NC(=O)N(Cc2ccccc2)C1=O	?	-29%	?	-16%
C[C@@H]1CNCCN1c1ccc(N2CC[C@H](O)C2)c(C#N)c1	·	-28%	·	·
Cc1sc2c(c1C)C(c1ccc(F)cc1)=NCC(=O)N2CC(=O)Nc1ccccc1	·	-6%	·	·
Cc1ccc(S(=O)(=O)NC[C@H]2C[C@@H]3CCN2C[C@@H]3CN(C)CCc2ccccn2)cc1	·	28%	·	·
COC[C@H]1CCCN1C[C@H]1CN2CC[C@H]1C[C@@H]2CNC(=O)c1ccc(N(C)C)cc1	·	25%[176 µM]	·	·
O=C(NC[C@H]1C[C@@H]2CCN1C[C@@H]2CN1CCN(c2ccccn2)CC1)Nc1ccsc1	·	74%	·	·
C=CCN1C(=O)NC(=O)/C(=C/c2ccoc2)C1=O	-12%	?	8.4µM*	1%
CC(C)(C)NC(=O)NC(O)C(Cl)(Cl)Cl (centres undefined)	·	-21%	·	·
CCOP(=O)(OCC)c1cccc(O)c1	-13%	-2%	-6%	-5%
Oc1cc[c]([Hg][Cl])cc1	4µM*	·	·	0.14µM*
CC1OC(OC2CC[C@]3(C=O)[C@H]4[C@H](O)CC5(C)C(C6=CC(=O)OC6)CCC5(O)[C@@H]4CCC3(O)C2)C(O)C(O)C1O (some centres undefined)	·	-18%	·	·
CCOc1cc(C=C2C(=O)NC(=O)NC2=O)cc([N+](=O)[O-])c1O	·	?	·	-9%
O=C(c1cccs1)C1CCCN(Cc2nc(-c3ccccn3)no2)C1 (centres undefined)	·	52%	·	·
O=C1NC(=S)NC(=O)C1=Cc1c(Cl)cccc1Cl	16µM*	?	4.7µM*	·
O=[N+]([O-])/C=C\c1c[nH]c2ccccc12	·	33%	·	·
CCCCc1cn(C[C@H]2C[C@@H]3CCN2C[C@@H]3C(=O)Nc2ccccc2)nn1	·	71%[176 µM]	·	·
CCOC(=O)c1ccccc1C(=O)OCC	-9%	3%	-19%	-10%
C=CCN1C(=O)/C(=C/c2cc(C)n(-c3ccccn3)c2C)C(=O)NC1=S	-36%	?	2.4µM*	-2%
CCOC(=O)c1sc(=NC(=O)c2ccc(C)c(C)c2)n(C)c1C	-22%	-3%	27µM*	-1%
COc1ccc(CN2C(=O)NC(=O)/C(=C/c3ccoc3)C2=O)cc1	-18%	?	2.4µM*	?
O=C(N/N=C/c1c(O)n(C2CCCCC2)c(=S)[nH]c1=O)c1ccccc1O	-5%	?	?	?
c1ccc(CNC2(c3nnnn3-c3ccccc3)CCCCC2)cc1	·	15%	·	·
CC(C)C12CN3CN(C1)CC(C(C)C)(C3)C2=O	·	0%	·	·
O=C(Nc1ccncc1)C(=O)c1cn(Cc2ccc(Cl)cc2)c2ccccc12	·	5%[57.4 µM]	·	·
CCOP(=S)(OCC)SCn1c(=O)oc2cc(Cl)ccc21	35µM*	·	·	?
Nc1ccc2nonc2c1[N+](=O)[O-]	-16%	-22%	19µM*	-6%
CCOC(=O)[C@]12Cc3ccccc3[C@H]1N(Cc1ccccc1)C(=O)c1cc(OC)ccc12	·	0%	-28%	·

Bioassay records (PubChem)
